Drawing on PubChem BioAssay AID1259318 (Sanford-Burnham Center for Chemical Genomics, 2017), this text covers activity for 91 compounds.

Out of some 370,000 compounds screened, about 3,000 (0.81%) were called active. For the sample, actives were picked, then their nearest neighbours and some compounds at random. A number with no mark means an inactive call.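 The calls were made as follows: active = activity above about 14% (limit read from the data; passing the limit was not always enough); inactive = the rest.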

In this experiment the target is Nuclear receptor subfamily 1 group D member 1 (Homo sapiens) (UniProt P20393). Briefly: Rev-erbα–DNA interaction modulation – biochemical, FITC-DNA, fluorescence polarization, uHTS, primary screen (AID 1259318).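 Also: 0% = DMSO wells with 35 nM protein and 100% = DMSO wells with 750 nM protein.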 The settings on record: Rev-erbα–FITC-DNA binding, 90 min, at 10 µM, stronger effect = higher value.
Nuclear receptor subfamily 1 group D member 1 (Homo sapiens), sequence (P20393 whole entry, looked up): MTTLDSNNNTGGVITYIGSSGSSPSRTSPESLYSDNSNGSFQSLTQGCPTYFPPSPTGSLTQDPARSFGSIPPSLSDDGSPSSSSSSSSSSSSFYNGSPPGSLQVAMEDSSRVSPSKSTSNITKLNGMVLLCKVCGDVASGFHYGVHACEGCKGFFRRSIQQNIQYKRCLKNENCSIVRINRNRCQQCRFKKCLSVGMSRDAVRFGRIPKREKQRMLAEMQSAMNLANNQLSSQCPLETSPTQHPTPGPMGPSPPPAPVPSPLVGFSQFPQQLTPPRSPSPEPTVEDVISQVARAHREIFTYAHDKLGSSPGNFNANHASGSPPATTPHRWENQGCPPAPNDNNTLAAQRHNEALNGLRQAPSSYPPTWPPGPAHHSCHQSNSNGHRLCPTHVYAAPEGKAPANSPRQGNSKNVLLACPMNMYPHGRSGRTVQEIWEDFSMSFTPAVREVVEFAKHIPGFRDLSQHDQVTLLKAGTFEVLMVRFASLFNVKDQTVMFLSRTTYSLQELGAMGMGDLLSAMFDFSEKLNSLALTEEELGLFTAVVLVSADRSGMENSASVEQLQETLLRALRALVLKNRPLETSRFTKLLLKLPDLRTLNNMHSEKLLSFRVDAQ
In the case of `O=C1c2ccccc2C(Nc2ccc3c(c2)OCCO3)N1Cc1ccco1` (stereo unspecified), the activity was -1.18%.

As to `Cc1c(C=O)c2ccccn2c1C(=O)c1ccncc1`, the activity was -1.4%.

With `O=C(CN1CCC(NC(=O)C2CC2)CC1)Nc1ccccc1[N+](=O)[O-]`, the activity was -2.64%.

On to `COc1cc2c(cc1NC(=O)COC(=O)/C=C/c1ccccc1)oc1ccccc12`, for which the activity was -1.34%.

Regarding `COC(=O)Nc1ccc(S(=O)(=O)N(C)CC(F)(F)C(F)F)cc1`, the activity is 3.77%.

For `CC1(C)OC[C@@H](COC(=O)CCc2ccc(OC[C@@H](O)CNCCNC(=O)N3CCOCC3)cc2)O1`, the activity was 0.02%.

Regarding `CCOc1cc(-c2cc(-c3ccc(OC)cc3)nc(N)c2C#N)ccc1O`, the activity is 31.7% (active).

Consider `CN(CC1CCCN(CCc2cccc(C(F)(F)F)c2)C1)C(=O)c1ccc2nc[nH]c2c1` (stereo unspecified), for which the activity is 4.2%.

As to `CCCCC(=O)N[C@@H]1CC[C@@]23CCCN2C(=O)CCC[C@H]3[C@H]1C`, the activity was 1.41%.

For `S=c1nccc(-c2cc(Cl)sc2Cl)[nH]1`, the activity is 20.9% (active).

Turning to `NC(=O)CCCC1=NS(=O)(=O)c2ccccc2N1`, the activity was -0.09%.

On to `COc1cccc(CN(C)CC(=O)NCc2ccccc2Cl)c1OC`, for which the activity was -3.26%.

Take `Cc1ccn2c(=O)nc(SCC(=O)NCc3ccc4c(c3)OCO4)nc2c1`: the activity was -6.16%.

As for `O=C1CCCC2=C1C(c1ccccc1)n1c(s/c(=C/c3cccc(F)c3)c1=O)=N2` (stereo unspecified), the activity is 35% (active).

Consider `COCCCNC(=O)C1CCC(CNS(=O)(=O)c2ccc(OC)cc2)CC1` (stereo unspecified), for which the activity is -5.72%.

With `Cc1ccc(-n2c(COc3ccccc3)nnc2SCC(=O)Nc2ccc3c(c2)OCCO3)cc1`, the activity is 1.23%.

Take `CC1(C)C2CC[C@]3(C)C(C(=O)C=C4[C@@H]5C[C@@](C)(C(=O)O)CC[C@]5(C)CC[C@]43C)[C@@]2(C)CC[C@@H]1O` (stereo partly specified): the activity is -5.93%.

For the compound `Cc1ccc2c(C(=O)CN3CCCC3)c(C)[nH]c2c1`, the activity is -0.66%.

Turning to `Cc1cccc(Nc2nc3c(S(=O)(=O)c4ccccc4)nnn3c3ccccc23)c1C`, the activity is 47.9% (active).

On to `Cc1nn2cc(-c3ccc(Cl)cc3)cnc2c1Br`, for which the activity is 5.5%.

As for `Cc1ccc(C(=O)Oc2coc(CSc3nnc(NC(=O)c4cccs4)s3)cc2=O)cc1C`, the activity is 12.7%.

Take `COc1cc(C(=O)N2CCOCC2)cc(OC)c1OC`: the activity is -1.7%.

With `COc1ccc(S(=O)(=O)N2CCOCC2)cc1C(=O)Nc1nc2ccccc2s1`, the activity is 46.8% (active).

Consider `Cc1cc(Br)ccc1NC(=O)c1sc2ncn(CC(=O)N3CCN(c4ccccn4)CC3)c(=O)c2c1C`, for which the activity is 58.2% (active).

With `O=c1cc(Cl)c2ccccc2n1-c1ccccc1`, the activity is -2.63%.

In the case of `Cc1ccc(CNCc2ccc3c(c2)OCO3)c(C)c1`, the activity was -1.18%.

As to `COCc1cc(C)nc(SCC(=O)Nc2cccc(C)c2)c1C#N`, the activity is 20.6% (active).

Consider `CCOC(=O)c1nnn2c1nc(N1CCN(c3ccccc3)CC1)c1ccccc12`, for which the activity was -1.6%.

On to `CC(C)(C)N1CC(c2nc3ccccc3n2Cc2ccc(F)cc2)CC1=O` (stereo unspecified), for which the activity was -4.96%.

Turning to `Cc1nc2nc(SCC(=O)Nc3cccc(F)c3)[nH]c2cc1Br`, the activity was 43.6% (active).

In the case of `Cc1cc(NC(=O)CSc2nc(=O)cc(N)n2-c2ccc(F)cc2)no1`, the activity was -4.08%.

As for `Cc1cccc(C)c1NC(=O)CSc1nc2c([nH]1)c(=O)n(C)c(=O)n2C`, the activity is 3.98%.

As for `CCc1ccc(Nc2ncc3c(n2)CC(c2ccco2)CC3=O)cc1` (stereo unspecified), the activity is 2.68%.

As to `COc1ccc(C(=O)CN2C(=O)NC3(CCc4ccccc43)C2=O)c(OC)c1` (stereo unspecified), the activity was 6.28%.

Consider `Cc1cccc(N(CC(=O)Nc2ccc(-c3nc4ccc(C)cc4s3)cc2)S(C)(=O)=O)c1`, for which the activity is 35.6% (active).

As to `CC(C)N(C(=O)Cn1c(SCC(=O)N2CCN(c3ccccc3)CC2)nc2ccccc21)C(C)C`, the activity is 1.23%.

`CCCCCn1nnnc1C1c2ccccc2C(=O)N1Cc1ccco1` (stereo unspecified): the activity is 17.3% (active).

With `CN(Cc1nc(-c2cnccn2)no1)Cc1n[nH]c2c1CCCCC2`, the activity was -2.14%.

Regarding `c1ccc(-c2ccnc3nc(-n4cccc4)nn23)cc1`, the activity was -4.06%.

As to `N#Cc1c(-c2ccc(F)cc2)cc(C2CC2)nc1SCC(=O)c1cccs1`, the activity was 174% (active).

Turning to `COCCn1c(C)cc(C(=O)COC(=O)/C=C/c2cccc(OC)c2)c1C`, the activity was 6.09%.

For the compound `COC(=O)C1=C(C)N(Cc2ccccc2C(F)(F)F)C(=NCc2ccc(OC)cc2)NC1c1cccc(C(F)(F)F)c1` (stereo unspecified), the activity is 3.37%.

`Cc1cc(N/C=C\C(=O)c2ccc(Cl)c(Cl)c2)no1`: the activity is 24.8% (active).

As for `CC(Oc1ccccc1)C(=O)N[C@@H]1C(=O)N2[C@@H]1SC(C)(C)[C@@H]2C(=O)O` (stereo partly specified), the activity is -0.45%.

On to `COc1ccc(CNC(=O)CCC(=O)Nc2nnc(C(C)C)s2)cc1`, for which the activity was -2.06%.

`COc1ccc(CCNC(=O)CSc2nnc3ccc(-c4ccncc4)nn23)cc1`: the activity was 2.33%.

Consider `CN1CCc2nc(SC(C(=O)O)c3ccccc3)c(C#N)c(-c3cccs3)c2C1` (stereo unspecified), for which the activity was -2.52%.

`COCCCNC(=O)CN1CCN(Cc2ccccc2Cl)C1=O`: the activity is -7.51%.

With `CCOc1cccc(C(=O)Nc2nnc(-c3cccs3)s2)c1`, the activity is 23.2% (active).

Turning to `COc1cc(NS(=O)(=O)c2ccc(NC(=O)c3ccc(S(=O)(=O)N4CCCCC4)cc3)cc2)ncn1`, the activity was -7.53%.

In the case of `O=S(=O)(c1cccs1)N1CCCc2nc(-c3ccc(Br)cc3)ccc21`, the activity is 1.38%.

As to `COc1ccc(C(=O)N2CCCN(C)CC2)c(OC)c1`, the activity was 1.46%.

With `O=[N+]([O-])c1ccc(NCCCO)c(C(F)(F)F)c1`, the activity was -1.69%.

Turning to `COc1cc(OC)cc(-c2c(C#Cc3ccsc3)c3cc(-c4ccc(SC)cc4)ccc3n2C)c1`, the activity was 34.1% (active).

As to `Cc1cc(C)c2c(-c3ccc(F)cc3)c(C#N)c(=O)n(C)c2n1`, the activity was 56.8% (active).

In the case of `O=C(N/N=C/c1ccc(OCC2COCCO2)cc1)c1ccc(Br)cc1` (stereo unspecified), the activity is -0.42%.

With `Cc1cc(Br)cn2c(Cc3cccc(F)c3)c(-c3cccc(Br)c3)nc12`, the activity is 8.77%.

For the compound `C=C(C)C1CC=C(C)/C(=N\NC(=O)CNc2ccccc2OC)C1` (stereo unspecified), the activity is 28.5% (active).

Regarding `Cc1ccc(NS(=O)(=O)c2ccc(-c3ccc(=O)[nH]n3)o2)c(C)c1`, the activity is 1.28%.

Take `COc1ccc(-n2nc3c(N4CCC(C(=O)NCc5ccccc5)CC4)nnc(C)c3c2C)cc1`: the activity is 54.2% (active).

`COc1ccc2sc(-c3ccccc3OC)c(-c3ccc(OCCN4CCCC4)cc3)c2c1`: the activity is 2.94%.

On to `COc1ccccc1N1CCN(CC(=O)Nc2ccnn2C2CCCC2)CC1`, for which the activity is 15.8% (active).

Regarding `N#Cc1ccccc1Sc1ccccc1C(=O)OCC(=O)NC1CCCCC1`, the activity was 61.4% (active).

For the compound `Cc1ccc(N(CC(=O)Nc2cc(C)cc(C)c2)S(=O)(=O)c2cccc3nonc23)cc1`, the activity was 0.18%.

`COc1ccc(Cl)cc1-n1c(C)cc(C(=O)OCC(=O)N2CC(=O)Nc3ccccc32)c1C`: the activity is -0.59%.

Turning to `CCOc1ccccc1N1CCN(C(=S)Nc2ccc(S(N)(=O)=O)cc2)CC1`, the activity was -6.97%.

Regarding `Cc1cc(NC(=O)Cn2nc(C(F)(F)F)c3c2CCCC3)no1`, the activity is -1.28%.

Turning to `CCN(CC)c1ccc(/C=N/NC(=O)CNC(=O)c2cccs2)cc1`, the activity is 0.7%.

As to `Cc1ccc(NC(=O)Nc2cc(C)nn2-c2ccccc2)cc1`, the activity is -3.54%.

On to `CC(=O)C1=C(C)N(Cc2ccccc2)C(=S)NC1c1cccc(Br)c1` (stereo unspecified), for which the activity was -3.28%.

As for `CCOC(=O)c1ccc(NC(=O)CCn2c(=O)oc3ccccc32)cc1`, the activity was -4.86%.

Regarding `CCc1c(-c2ccc(F)cc2)ncn1Cc1cccc(-c2ccccc2)c1`, the activity is -5.19%.

With `COc1cc(OC)cc(-c2c(C#Cc3ccsc3)c3cc(-c4ccc(OC)cc4F)ccc3n2C)c1`, the activity is -0.12%.

Regarding `Cc1cc(Br)cn2c(Cc3ccccc3C(F)(F)F)c(C3CCCCC3)nc12`, the activity is -1.46%.

Take `CCc1cccc(NC(=S)N(CCN(C)C)C2CCN(C(C)C)CC2)c1`: the activity was -2.21%.

Turning to `COc1ccc(C(=O)Nc2cccc(NC(=O)c3ccc(OC)cc3OC)n2)c(OC)c1`, the activity is 22.5% (active).

On to `CCC1(C)CC(=O)NC1=O` (stereo unspecified), for which the activity was -6.13%.

As to `O=C1C(=O)N(Cc2ccc(-c3ccsc3)cc2)c2ccc(OC(F)(F)F)cc21`, the activity is -0.04%.

For `O=C(Nc1ccc(O)cc1)c1ccccc1O`, the activity is 3.46%.

For `CC(C)C(C)(C#N)NC(=O)CSc1nncn1-c1ccccc1` (stereo unspecified), the activity was 3.69%.

Consider `O=C(CCc1ccc(S(=O)(=O)N2CCOCC2)cc1)Nc1ccc2ccccc2c1`, for which the activity is -2.19%.

With `Nn1c(SCC(=O)Nc2cccc3ccccc23)nnc1-c1cc(-c2ccc(F)cc2)n[nH]1`, the activity is 0.84%.

`COC(=O)Cn1c2ccc(C)cc2c2nc(C)sc21`: the activity is 5.92%.

Turning to `COc1ccc(S(=O)(=O)N2CCN(c3cnccn3)CC2)cc1`, the activity is 0.63%.

As to `COCCn1c(=NC(=O)c2ccccc2[N+](=O)[O-])sc2cc(S(C)(=O)=O)ccc21`, the activity was 3.08%.

Consider `O=C(c1cccc(C(F)(F)F)c1)N1CC[C@H]2[C@H](CCCN2Cc2cc(F)cc(F)c2)C1`, for which the activity was 0.92%.

Consider `CC/C(=C(/c1ccccc1)c1ccc(OCC[N+](C)(C)C)cc1)c1ccccc1`, for which the activity is -1.77%.

For `CCCOc1ccc(Oc2c(Cl)cnn(Cc3cccc4ccccc34)c2=O)cc1`, the activity was -0.89%.

`Nc1nc(/C(=C/CC(=O)O)C(=O)N[C@@H]2C(=O)N3C(C(=O)O)=CCS[C@H]23)cs1`: the activity was -0.02%.

Regarding `COc1cccc(-c2ccc(C#N)c(SCC(=O)NCCc3ccc(Cl)cc3)n2)c1`, the activity is 29.2% (active).

On to `O=C(O)C1=CCCN(CCON=C(c2ccccc2)c2ccccc2)C1`, for which the activity was -6.65%.
